# Key:
# Test in all cases: DAPPL (digital affinity profiling via proximity ligation, sequencing); 10 mM Tris-HCl pH 7.5, 50 mM NaCl, 1 mM DTT, 4% glycerol, room temperature, 30 min; GST-TFs on glutathione beads, 16-mer random dsDNA library, 0.1% formaldehyde crosslink after washing; high values mean tight binding
# FLI1 = biological target: T1, FLI1 (Homo sapiens, UniProt Q01543 1-452); conditions: protein: recombinant; tags: N-terminal GST; dsDNA, one strand shown
# T1 sequence: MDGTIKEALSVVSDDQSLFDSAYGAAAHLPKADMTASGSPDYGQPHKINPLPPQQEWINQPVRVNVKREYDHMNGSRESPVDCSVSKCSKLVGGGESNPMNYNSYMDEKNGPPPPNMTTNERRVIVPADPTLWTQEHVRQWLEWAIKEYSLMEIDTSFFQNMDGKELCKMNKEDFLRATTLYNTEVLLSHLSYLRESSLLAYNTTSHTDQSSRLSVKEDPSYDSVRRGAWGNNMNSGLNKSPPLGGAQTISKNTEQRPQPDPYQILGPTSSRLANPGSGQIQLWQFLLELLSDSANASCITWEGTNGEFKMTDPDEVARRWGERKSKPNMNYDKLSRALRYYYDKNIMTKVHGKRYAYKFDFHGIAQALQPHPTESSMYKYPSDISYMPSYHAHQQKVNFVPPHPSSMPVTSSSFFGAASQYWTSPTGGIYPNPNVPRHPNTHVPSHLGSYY
# Summary of the method: (§1)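 Binding signal is given per hexamer as its read frequency for a factor divided by its frequency in the tag-only sample. GST-fused human transcription factors were expressed in yeast, captured on glutathione beads, barcoded with DNA and pooled with that sample, then incubated with 200 nmole of a 16-mer random double-stranded DNA library in Tris/NaCl/DTT/glycerol buffer for 30 min at room temperature. The pools were then washed, crosslinked, proximity-ligated, amplified by PCR and sequenced on an Illumina NextSeq500.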
# ELK1 = biological target: T2, ELK1 (Homo sapiens, UniProt P19419 1-428); conditions: protein: recombinant; tags: N-terminal GST; dsDNA, one strand shown
# T2 sequence: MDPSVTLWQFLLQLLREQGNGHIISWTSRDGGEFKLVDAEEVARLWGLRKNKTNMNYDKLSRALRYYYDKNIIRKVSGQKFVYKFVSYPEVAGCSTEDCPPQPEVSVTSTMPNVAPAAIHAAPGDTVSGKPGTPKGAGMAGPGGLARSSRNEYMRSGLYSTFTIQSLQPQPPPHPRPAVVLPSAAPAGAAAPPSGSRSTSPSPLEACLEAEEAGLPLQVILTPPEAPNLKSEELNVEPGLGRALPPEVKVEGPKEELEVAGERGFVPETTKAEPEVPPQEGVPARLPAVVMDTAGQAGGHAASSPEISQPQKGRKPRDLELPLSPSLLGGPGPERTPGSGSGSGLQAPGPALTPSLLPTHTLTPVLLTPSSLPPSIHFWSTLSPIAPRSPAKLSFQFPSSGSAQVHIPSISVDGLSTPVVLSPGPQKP
# Summary of the method: as §1
# GABPA = biological target: T3, GABPA (Homo sapiens, UniProt Q06546 1-454); conditions: protein: recombinant; tags: N-terminal GST; dsDNA, one strand shown
# T3 sequence: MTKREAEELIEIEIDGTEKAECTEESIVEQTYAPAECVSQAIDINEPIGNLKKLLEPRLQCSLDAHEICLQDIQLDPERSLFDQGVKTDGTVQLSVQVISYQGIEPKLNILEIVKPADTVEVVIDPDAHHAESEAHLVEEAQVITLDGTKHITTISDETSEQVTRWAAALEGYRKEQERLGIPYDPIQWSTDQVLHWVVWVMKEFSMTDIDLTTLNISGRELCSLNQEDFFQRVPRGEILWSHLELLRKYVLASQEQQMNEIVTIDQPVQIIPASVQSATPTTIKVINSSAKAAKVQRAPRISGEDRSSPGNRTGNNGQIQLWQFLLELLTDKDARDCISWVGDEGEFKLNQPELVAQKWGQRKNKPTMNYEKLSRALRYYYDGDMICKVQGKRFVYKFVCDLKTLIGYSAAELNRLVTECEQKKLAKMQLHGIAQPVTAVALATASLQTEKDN
# Summary of the method: as §1
# ERG = biological target: T4, ERG (Homo sapiens, UniProt P11308 1-479); conditions: protein: recombinant; tags: N-terminal GST; dsDNA, one strand shown
# T4 sequence: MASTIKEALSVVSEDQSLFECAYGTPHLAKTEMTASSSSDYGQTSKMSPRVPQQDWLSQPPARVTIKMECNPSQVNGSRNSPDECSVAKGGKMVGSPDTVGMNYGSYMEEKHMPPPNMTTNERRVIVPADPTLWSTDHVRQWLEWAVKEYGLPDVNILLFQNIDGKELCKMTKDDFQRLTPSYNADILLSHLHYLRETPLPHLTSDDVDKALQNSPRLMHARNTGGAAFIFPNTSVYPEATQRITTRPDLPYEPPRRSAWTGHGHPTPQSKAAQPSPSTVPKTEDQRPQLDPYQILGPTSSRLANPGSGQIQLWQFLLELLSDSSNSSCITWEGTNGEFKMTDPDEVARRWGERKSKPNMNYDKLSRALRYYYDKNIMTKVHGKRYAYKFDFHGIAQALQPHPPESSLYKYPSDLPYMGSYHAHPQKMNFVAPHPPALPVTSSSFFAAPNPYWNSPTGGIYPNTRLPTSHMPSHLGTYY
# Summary of the method: as §1
# ELF1 = ELF1 (Homo sapiens, UniProt P32519 1-619); conditions: protein: recombinant; tags: N-terminal GST; dsDNA, one strand shown
# Summary of the method: as §1
# EHF = biological target: T5, EHF (Homo sapiens, UniProt Q9NZC4 1-300); conditions: protein: recombinant; tags: N-terminal GST; dsDNA, one strand shown
# T5 sequence: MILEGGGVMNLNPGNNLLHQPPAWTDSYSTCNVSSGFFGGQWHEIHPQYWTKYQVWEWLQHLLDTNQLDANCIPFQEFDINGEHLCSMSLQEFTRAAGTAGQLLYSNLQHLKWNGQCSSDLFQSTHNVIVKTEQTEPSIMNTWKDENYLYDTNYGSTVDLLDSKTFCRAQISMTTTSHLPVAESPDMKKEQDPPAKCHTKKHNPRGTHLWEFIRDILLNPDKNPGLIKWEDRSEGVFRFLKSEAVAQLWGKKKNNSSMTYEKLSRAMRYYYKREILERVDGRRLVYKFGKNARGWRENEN
# Summary of the method: as §1
# SPI1 = SPI1 (Homo sapiens, UniProt P17947 1-270); conditions: protein: recombinant; tags: N-terminal GST; dsDNA, one strand shown
# Summary of the method: as §1
# SPIB = SPIB (Homo sapiens, UniProt Q01892 1-262); conditions: protein: recombinant; tags: N-terminal GST; dsDNA, one strand shown
# Summary of the method: as §1
# ELK3 = biological target: T6, ELK3 (Homo sapiens, UniProt P41970 1-407); conditions: protein: recombinant; tags: N-terminal GST; dsDNA, one strand shown
# T6 sequence: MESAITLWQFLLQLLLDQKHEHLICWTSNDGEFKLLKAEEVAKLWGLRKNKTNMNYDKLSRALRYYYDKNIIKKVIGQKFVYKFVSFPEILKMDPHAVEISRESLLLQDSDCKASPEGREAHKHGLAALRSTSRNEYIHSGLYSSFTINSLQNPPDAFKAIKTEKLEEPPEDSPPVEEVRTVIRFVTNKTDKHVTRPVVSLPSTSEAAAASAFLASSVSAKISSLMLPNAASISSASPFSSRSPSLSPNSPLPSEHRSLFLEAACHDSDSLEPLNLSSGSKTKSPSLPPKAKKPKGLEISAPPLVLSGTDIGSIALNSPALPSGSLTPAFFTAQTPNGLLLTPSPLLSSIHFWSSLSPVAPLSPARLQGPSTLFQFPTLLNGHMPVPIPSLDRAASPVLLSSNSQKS
# Summary of the method: as §1
# FEV = biological target: T7, FEV (Homo sapiens, UniProt Q99581 1-238); conditions: protein: recombinant; tags: N-terminal GST; dsDNA, one strand shown
# T7 sequence: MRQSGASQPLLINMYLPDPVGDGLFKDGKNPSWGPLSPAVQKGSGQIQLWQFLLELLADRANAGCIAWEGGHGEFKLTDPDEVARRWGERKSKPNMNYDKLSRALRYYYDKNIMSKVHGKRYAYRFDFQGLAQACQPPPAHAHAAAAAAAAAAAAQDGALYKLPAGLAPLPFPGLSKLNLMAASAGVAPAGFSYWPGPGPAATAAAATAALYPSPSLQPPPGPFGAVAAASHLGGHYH
# Summary of the method: as §1
# ETV5 = ETV5 (Homo sapiens, UniProt P41161 1-510); conditions: protein: recombinant; tags: N-terminal GST; dsDNA, one strand shown
# Summary of the method: as §1
# HSF1 = HSF1 (Homo sapiens, UniProt Q00613 1-529); conditions: protein: recombinant; tags: N-terminal GST; chain copies: 3; dsDNA, one strand shown
# Summary of the method: as §1
# SPIC = biological target: T8, SPIC (Homo sapiens, UniProt Q8N5J4 1-248); conditions: protein: recombinant; tags: N-terminal GST; dsDNA, one strand shown
# T8 sequence: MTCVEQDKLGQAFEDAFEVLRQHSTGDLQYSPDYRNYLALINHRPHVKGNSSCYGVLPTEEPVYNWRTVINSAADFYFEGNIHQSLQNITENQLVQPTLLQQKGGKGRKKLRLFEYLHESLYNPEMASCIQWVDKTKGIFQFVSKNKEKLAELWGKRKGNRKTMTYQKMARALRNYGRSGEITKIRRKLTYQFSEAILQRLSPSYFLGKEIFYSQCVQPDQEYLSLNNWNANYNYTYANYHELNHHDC
# Summary of the method: as §1
# ELF4 = ELF4 (Homo sapiens, UniProt Q99607 1-663); conditions: protein: recombinant; tags: N-terminal GST; dsDNA, one strand shown
# Summary of the method: as §1
# ELK4 = biological target: T9, ELK4 (Homo sapiens, UniProt P28324-2 1-405); conditions: protein: recombinant; tags: N-terminal GST; dsDNA, one strand shown
# T9 sequence: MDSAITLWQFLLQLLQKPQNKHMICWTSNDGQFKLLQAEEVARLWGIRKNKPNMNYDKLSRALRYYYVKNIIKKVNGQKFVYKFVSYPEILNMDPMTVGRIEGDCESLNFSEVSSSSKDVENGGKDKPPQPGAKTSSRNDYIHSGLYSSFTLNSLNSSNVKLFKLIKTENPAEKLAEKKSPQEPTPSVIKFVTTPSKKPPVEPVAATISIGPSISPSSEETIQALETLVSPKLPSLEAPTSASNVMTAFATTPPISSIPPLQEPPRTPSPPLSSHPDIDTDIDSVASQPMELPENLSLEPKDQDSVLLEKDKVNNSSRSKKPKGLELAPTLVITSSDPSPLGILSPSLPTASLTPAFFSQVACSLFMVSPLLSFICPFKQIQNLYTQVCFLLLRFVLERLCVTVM
# Summary of the method: as §1
# ETV2 = biological target: T10, ETV2 (Homo sapiens, UniProt O00321 1-342); conditions: protein: recombinant; tags: N-terminal GST; dsDNA, one strand shown
# T10 sequence: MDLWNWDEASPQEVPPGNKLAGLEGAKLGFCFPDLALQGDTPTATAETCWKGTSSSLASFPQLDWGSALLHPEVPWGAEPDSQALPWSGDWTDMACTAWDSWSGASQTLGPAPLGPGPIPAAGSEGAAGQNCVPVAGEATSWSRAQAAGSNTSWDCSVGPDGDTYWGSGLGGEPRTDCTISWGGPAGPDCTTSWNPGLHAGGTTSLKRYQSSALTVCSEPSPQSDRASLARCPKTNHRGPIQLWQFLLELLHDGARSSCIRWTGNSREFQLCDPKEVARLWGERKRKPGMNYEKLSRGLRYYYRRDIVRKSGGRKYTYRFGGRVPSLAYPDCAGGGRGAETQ
# Summary of the method: as §1
# ELF3 = biological target: T11, ELF3 (Homo sapiens, UniProt P78545 1-371); conditions: protein: recombinant; tags: N-terminal GST; dsDNA, one strand shown
# T11 sequence: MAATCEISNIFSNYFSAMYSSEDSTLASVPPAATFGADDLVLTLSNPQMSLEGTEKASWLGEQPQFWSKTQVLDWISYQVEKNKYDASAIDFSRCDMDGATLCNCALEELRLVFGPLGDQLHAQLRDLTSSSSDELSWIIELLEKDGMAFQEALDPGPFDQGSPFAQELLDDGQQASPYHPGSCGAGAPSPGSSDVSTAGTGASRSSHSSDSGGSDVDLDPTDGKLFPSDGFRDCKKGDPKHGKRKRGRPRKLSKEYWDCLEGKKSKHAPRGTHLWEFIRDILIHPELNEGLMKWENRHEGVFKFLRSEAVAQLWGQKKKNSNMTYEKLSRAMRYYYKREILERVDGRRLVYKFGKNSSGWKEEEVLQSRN
# Summary of the method: as §1
# CRX = CRX (Homo sapiens, UniProt O43186 1-299); conditions: protein: recombinant; tags: N-terminal GST; dsDNA, one strand shown
# Summary of the method: as §1
# ETV1 = ETV1 (Homo sapiens, UniProt P50549 1-477); conditions: protein: recombinant; tags: N-terminal GST; dsDNA, one strand shown
# Summary of the method: as §1
# ETV5, sequence (P41161 whole entry): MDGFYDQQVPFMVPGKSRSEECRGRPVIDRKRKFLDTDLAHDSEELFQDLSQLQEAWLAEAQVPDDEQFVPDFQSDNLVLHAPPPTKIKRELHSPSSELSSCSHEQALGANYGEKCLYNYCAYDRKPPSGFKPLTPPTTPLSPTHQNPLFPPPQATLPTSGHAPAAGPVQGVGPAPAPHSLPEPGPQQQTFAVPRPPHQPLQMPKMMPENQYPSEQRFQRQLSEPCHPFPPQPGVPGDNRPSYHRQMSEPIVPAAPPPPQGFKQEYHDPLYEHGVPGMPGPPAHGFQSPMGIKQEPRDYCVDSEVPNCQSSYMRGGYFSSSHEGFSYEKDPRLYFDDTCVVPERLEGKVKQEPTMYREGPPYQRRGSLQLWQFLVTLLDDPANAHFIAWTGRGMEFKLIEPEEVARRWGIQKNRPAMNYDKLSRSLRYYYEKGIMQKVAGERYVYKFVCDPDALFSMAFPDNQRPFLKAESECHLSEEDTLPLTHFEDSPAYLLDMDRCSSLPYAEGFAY
# ELF4, sequence (Q99607 whole entry): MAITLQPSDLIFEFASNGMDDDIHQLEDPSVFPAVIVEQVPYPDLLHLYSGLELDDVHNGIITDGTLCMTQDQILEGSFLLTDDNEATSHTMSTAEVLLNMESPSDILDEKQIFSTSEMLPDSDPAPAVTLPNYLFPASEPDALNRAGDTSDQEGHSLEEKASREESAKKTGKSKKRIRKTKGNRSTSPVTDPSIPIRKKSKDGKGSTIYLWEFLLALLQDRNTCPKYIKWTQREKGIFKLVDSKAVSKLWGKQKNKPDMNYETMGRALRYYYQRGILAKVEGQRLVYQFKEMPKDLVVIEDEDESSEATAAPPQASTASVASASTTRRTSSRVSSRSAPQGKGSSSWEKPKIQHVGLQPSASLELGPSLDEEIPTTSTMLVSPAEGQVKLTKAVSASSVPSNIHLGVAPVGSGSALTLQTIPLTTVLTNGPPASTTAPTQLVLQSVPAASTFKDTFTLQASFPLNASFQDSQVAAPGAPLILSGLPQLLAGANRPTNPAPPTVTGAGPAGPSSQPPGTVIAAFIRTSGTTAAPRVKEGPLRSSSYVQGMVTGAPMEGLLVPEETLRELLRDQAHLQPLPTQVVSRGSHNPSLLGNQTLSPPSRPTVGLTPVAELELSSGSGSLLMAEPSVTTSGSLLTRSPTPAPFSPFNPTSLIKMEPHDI
# HSF1, sequence (Q00613 whole entry): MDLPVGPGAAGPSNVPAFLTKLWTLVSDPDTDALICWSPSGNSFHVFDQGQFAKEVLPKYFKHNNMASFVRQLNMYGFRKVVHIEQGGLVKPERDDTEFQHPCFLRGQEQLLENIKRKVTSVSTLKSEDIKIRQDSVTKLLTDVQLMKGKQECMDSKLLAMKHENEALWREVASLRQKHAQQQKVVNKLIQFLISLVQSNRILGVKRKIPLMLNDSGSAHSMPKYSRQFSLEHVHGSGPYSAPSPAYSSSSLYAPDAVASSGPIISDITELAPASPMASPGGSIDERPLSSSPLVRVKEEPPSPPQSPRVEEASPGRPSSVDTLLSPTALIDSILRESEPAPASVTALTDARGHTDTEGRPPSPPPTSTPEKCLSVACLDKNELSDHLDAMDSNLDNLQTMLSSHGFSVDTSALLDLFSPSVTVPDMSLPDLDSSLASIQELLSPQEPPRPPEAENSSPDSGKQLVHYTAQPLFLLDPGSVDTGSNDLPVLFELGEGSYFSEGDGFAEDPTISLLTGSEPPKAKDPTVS
# ETV1, sequence (P50549 whole entry): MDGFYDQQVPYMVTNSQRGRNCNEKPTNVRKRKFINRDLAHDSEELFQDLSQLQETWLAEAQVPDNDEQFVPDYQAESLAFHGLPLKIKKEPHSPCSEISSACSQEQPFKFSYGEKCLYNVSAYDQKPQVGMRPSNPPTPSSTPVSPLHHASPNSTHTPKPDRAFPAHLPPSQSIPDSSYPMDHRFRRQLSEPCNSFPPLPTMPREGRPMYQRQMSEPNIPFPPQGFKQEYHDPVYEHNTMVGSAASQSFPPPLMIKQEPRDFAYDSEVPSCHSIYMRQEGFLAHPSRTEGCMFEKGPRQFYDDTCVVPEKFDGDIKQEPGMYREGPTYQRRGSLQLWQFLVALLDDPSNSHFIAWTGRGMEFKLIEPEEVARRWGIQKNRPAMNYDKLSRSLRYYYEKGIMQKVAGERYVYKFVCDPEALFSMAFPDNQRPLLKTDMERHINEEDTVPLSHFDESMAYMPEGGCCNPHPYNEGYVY
# CRX, sequence (O43186 whole entry): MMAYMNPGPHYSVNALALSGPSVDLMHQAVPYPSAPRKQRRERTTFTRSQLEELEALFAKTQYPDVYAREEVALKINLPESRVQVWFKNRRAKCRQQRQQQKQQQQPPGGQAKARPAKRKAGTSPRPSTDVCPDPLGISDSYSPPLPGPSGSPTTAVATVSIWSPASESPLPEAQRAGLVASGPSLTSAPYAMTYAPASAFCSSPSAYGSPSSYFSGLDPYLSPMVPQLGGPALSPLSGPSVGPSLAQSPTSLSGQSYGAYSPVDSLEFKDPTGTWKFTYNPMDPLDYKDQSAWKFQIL
# SPIB, sequence (Q01892 whole entry): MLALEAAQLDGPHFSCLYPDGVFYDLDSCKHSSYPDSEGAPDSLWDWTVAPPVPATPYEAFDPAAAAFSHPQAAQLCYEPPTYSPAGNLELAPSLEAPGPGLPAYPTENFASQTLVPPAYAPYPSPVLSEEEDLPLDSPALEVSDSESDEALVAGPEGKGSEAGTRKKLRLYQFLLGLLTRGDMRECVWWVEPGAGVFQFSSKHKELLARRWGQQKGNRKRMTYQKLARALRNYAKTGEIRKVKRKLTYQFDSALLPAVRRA
# ELF1, sequence (P32519 whole entry): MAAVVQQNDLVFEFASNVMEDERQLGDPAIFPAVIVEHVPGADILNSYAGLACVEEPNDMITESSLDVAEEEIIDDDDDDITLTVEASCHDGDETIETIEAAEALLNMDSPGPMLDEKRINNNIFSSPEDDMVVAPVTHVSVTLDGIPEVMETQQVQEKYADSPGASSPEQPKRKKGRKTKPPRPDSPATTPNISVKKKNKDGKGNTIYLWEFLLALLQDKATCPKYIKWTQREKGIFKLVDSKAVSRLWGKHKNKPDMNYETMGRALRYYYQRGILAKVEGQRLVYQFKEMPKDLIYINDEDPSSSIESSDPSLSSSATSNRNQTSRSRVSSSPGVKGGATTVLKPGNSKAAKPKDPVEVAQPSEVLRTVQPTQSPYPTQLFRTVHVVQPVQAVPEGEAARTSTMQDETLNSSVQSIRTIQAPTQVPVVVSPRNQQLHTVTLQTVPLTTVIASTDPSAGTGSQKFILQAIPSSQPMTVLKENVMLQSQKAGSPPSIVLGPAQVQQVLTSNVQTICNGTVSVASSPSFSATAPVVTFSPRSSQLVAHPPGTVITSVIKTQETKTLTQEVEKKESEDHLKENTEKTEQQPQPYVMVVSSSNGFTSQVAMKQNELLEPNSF
sequence,measurement,setting,value
AAACCC,binding signal,FLI1,"1.26 fold enrichment (6-mer frequency, TF over GST control)"
same,binding signal,ELK1,"1.32 fold enrichment (6-mer frequency, TF over GST control)"
same,binding signal,GABPA,"1.22 fold enrichment (6-mer frequency, TF over GST control)"
same,binding signal,ERG,"1.25 fold enrichment (6-mer frequency, TF over GST control)"
same,binding signal,ELF1,"1.32 fold enrichment (6-mer frequency, TF over GST control)"
same,binding signal,EHF,"1.27 fold enrichment (6-mer frequency, TF over GST control)"
same,binding signal,SPI1,"1.22 fold enrichment (6-mer frequency, TF over GST control)"
same,binding signal,SPIB,"1.34 fold enrichment (6-mer frequency, TF over GST control)"
same,binding signal,ELK3,"1.36 fold enrichment (6-mer frequency, TF over GST control)"
same,binding signal,FEV,"1.29 fold enrichment (6-mer frequency, TF over GST control)"
same,binding signal,ETV5,"1.29 fold enrichment (6-mer frequency, TF over GST control)"
same,binding signal,HSF1,"1.21 fold enrichment (6-mer frequency, TF over GST control)"
same,binding signal,SPIC,"1.2 fold enrichment (6-mer frequency, TF over GST control)"
same,binding signal,ELF4,"1.34 fold enrichment (6-mer frequency, TF over GST control)"
same,binding signal,ELK4,"1.24 fold enrichment (6-mer frequency, TF over GST control)"
same,binding signal,ETV2,"1.34 fold enrichment (6-mer frequency, TF over GST control)"
same,binding signal,ELF3,"1.42 fold enrichment (6-mer frequency, TF over GST control)"
same,binding signal,CRX,"1.35 fold enrichment (6-mer frequency, TF over GST control)"
same,binding signal,ETV1,"1.36 fold enrichment (6-mer frequency, TF over GST control)"

# From PMC7862700, “An all-to-all approach to the identification of sequence-specific readers for epigenetic DNA modifications on cytosine”
